Test results as given in PubChem BioAssay AID1347421 (Sanford-Burnham Center for Chemical Genomics, 2020).
In all, about 1,500 compounds were measured (“activity”: median about 2, lowest 2% from about -18 on). Shown is part of a subset that was picked to be rich in the lowest values. The source made the active and inactive calls.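 Rule for the calls: active = inhibition of at least 40% at 10 µM; inconclusive = no clear call, values can overlap the other calls; inactive = the rest.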

The molecules below were run against Sulfhydryl oxidase 1 (Homo sapiens) (UniProt O00391) (assay: QSOX1 enzyme inhibitors, confirmation, biochemical, ROS-Glo luminescence, single concentration (AID 1347421;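 note: 0% = DMSO wells with enzyme and 100% = wells lacking QSOX1 enzyme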)). Settings: recombinant hQSOX1, RNase A substrate, ROS-Glo H2O2 luminescence; at 10 µM.
Sulfhydryl oxidase 1 (Homo sapiens), sequence (O00391 whole entry, looked up): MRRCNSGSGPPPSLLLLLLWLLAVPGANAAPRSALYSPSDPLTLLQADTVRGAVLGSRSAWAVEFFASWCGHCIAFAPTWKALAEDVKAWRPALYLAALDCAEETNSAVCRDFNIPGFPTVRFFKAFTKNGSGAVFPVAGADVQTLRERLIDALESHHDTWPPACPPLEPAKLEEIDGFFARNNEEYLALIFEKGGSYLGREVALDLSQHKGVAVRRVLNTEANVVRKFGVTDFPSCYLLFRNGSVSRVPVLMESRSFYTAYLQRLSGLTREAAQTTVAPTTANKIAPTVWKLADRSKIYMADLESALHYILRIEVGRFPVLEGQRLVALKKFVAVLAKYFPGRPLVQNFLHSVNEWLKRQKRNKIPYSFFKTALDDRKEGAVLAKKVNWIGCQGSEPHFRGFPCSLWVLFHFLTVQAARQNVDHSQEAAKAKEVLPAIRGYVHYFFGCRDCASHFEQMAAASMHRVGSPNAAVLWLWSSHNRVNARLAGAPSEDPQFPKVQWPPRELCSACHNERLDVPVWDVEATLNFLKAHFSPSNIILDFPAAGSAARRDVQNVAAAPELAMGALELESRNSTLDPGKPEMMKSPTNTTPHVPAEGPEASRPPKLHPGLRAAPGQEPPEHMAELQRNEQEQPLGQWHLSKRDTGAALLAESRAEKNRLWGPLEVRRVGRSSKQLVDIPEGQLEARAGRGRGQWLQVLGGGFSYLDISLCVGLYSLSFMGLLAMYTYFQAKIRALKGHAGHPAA

| Compound | activity |
| --- | --- |
| CCN(CC)S(=O)(=O)Cc1ccccc1Cl | -19.9% (inactive) |
| O=C1CCCN1CCCNCc1cccc(OCC(O)CN2CCCCCC2)c1 (stereo not given) | 5.6% |
| COc1ccc(N2CCN(C(=O)c3ccc(-n4cnnc4)cc3Cl)CC2)cc1 | -13.7% (inactive) |
| COc1ccc2oc3nc(=O)c4ccccc4c-3cc2c1 | -123% (inactive) |
| Cc1nc(-c2ccc(CN3CCC(CCn4cccn4)CC3)cc2)[nH]c(=O)c1F | 7.1% |
| NC(=O)COc1ccc(S(=O)(=O)N2CCOCC2)cc1 | -13.3% (inactive) |
| COc1ccc(OC)c(-c2nc(CN3CCN(C(=O)c4ccco4)CC3)c(C)o2)c1 | -4% (inactive) |
| O=C(Nc1cccc(-n2cnnn2)c1)C1CCCN1CCCC(F)(F)F (stereo not given) | -2.9% (inactive) |
| CC(C)Oc1cccc(C(=O)Nc2ccc3[nH]c(=O)[nH]c3c2)c1 | 5.2% |
| Cc1nc2sccn2c1C(=O)N1CCCC(N(C)Cc2ccccc2)C1 (stereo not given) | -0.3% (inactive) |
| O=C(CCN1CCCO1)N1CCCC(N2CCN(c3cccc(C(F)(F)F)c3)CC2)C1 (stereo not given) | -0.1% (inactive) |
| Cc1nc(C)c(CN2C[C@H]3OC(=O)N(CCCc4ccc(F)cc4)[C@H]3C2)nc1C | 8.2% |
| COc1ccc(OC2CCN(C(=O)C3CC3)CC2)c(C(=O)NCCCN2CCOCC2)c1 | 2% |
| Cn1ccnc1C1CCCCN1Cc1c(C(=O)N2CCCCCCC2)nc2sccn12 (stereo not given) | 10.8% |
| COc1ccccc1/C=C/CN1CCNC(=O)C1CC(=O)NCCOc1cccnc1 (stereo not given) | -2% (inactive) |
| CSc1ncc(CN2CCCC(C(=O)c3cccc(OC(C)C)c3)C2)cn1 (stereo not given) | 8.6% |
| O=C(c1ccc(-c2ccccc2)cc1)C1CCCN(C(=O)CN2C(=O)CSC2=O)C1 (stereo not given) | 5.7% |
| CCN(CC)C(=O)N(CC)Cc1ccccc1 | -0.2% (inactive) |
| Cc1ccc(S(=O)(=O)CC(=O)N2CCN(c3ccccc3)CC2)cc1 | -17% (inactive) |
| C=CCCC(=O)N1CCC2(CCCN(Cc3ccc(F)c(F)c3)C2=O)C1 (stereo not given) | -1.3% (inactive) |
| COc1ccccc1CCN1CCC(CN(C)C(=O)c2cscn2)CC1 | -1.8% (inactive) |
| COc1cccc(CN2CCCC3(CCN(Cc4ccccn4)C3)C2)c1OC (stereo not given) | 7.4% |
| CCOC(=O)N1CCC(N2CCOC(CC3CCCCC3)C2)CC1 (stereo not given) | 6.1% |
| CC(C)Cn1c(CN(C)Cc2ccco2)cnc1S(=O)(=O)CC1CCCO1 (stereo not given) | 4.1% |
| CCN(CC)C(=O)C1CCCN(Cc2nc(-c3ccc(Cl)cc3)oc2C)C1 (stereo not given) | 4.3% |
| CC(=O)Nc1ccc(S(=O)(=O)N2CCN(C(=O)N3CCCCCC3)CC2)cc1 | -1.3% (inactive) |
| O=C(/C=C/c1cccnc1)N1CCCC(N2CCN(c3ccc(F)cc3)CC2)C1 (stereo not given) | 1% |

| Compound | activity |
| --- | --- |
| COCC(=O)Nc1ccc(S(=O)(=O)N2CCCC(C)C2)cc1 (stereo not given) | 7.5% |
| COc1ccc(-c2noc(CN3CCC(C)CC3)n2)cc1OC | -16% (inactive) |
| CN1CCCCCC1C(=O)NCc1cccnc1N1CCN(c2ccccn2)CC1 (stereo not given) | -5.2% (inactive) |
| O=C(Nc1ccc(-c2nc3ccccc3[nH]2)cc1)c1ccccn1 | 5.8% |
| C=CCC(=O)N(CCOC)CC1CCCN(C2Cc3ccccc3C2)C1 (stereo not given) | 6.2% |
| CCN(CC)CC(=O)N1CCOC(Cc2ccccc2Cl)C1 (stereo not given) | 2.5% |
| CC(C)Oc1ccc(NC(=O)CCN2C(=O)c3ccccc3C2=O)cc1 | 0.6% |
| c1ccc(-c2noc(CN3CCN(Cc4ccc5c(c4)OCO5)CC3)n2)cc1 | 7.5% |
| O=C(CC1C(=O)NCCN1Cc1ccccn1)NC1C2CC3CC(C2)CC1C3 (stereo not given) | -4.8% (inactive) |
| O=C(O)c1cn(CCOc2ccccc2)c2ccccc12 | -13.2% (inactive) |
| CS(=O)(=O)c1cccc(S(=O)(=O)NC2CCCC2)c1 | 7% |
| CCn1cc(-c2nc(-c3ccccn3)no2)cn1 | 44.4% (active) |
| O=C(CCC1CCCN(C/C=C/c2ccc(F)cc2)C1)N1CCCC1 (stereo not given) | -1.2% (inactive) |
| CSc1ncc(Cl)c(C(=O)Nc2ccc(Br)cc2)n1 | -12.9% (inactive) |
| COc1ccc(N2CCN(C(=O)c3cccc(-n4cnnc4)c3)CC2)cc1 | -22.3% (inactive) |
| C=CCn1nnnc1NCc1ccc(F)cc1 | 7.4% |
| CCOC(=O)C1CCN(C(=O)CCc2ccc(OC)cc2)CC1 | -2% (inactive) |
| FC(F)(F)c1cc(-c2ccco2)nc(NCc2cccs2)n1 | -4.8% (inactive) |
| O=C(c1ccc(-c2ccccc2)c(F)c1)C1CCCN(C(=O)CCc2cnccn2)C1 (stereo not given) | 9.5% |
| CC(NC(=O)CSc1nc(O)cc(=O)[nH]1)c1ccccc1 (stereo not given) | -17.8% (inactive) |
| NC(=O)C1CCCN(C(=O)Nc2ccc(F)cc2)C1 (stereo not given) | -0.4% (inactive) |
| O=C(CC1C(=O)NCCN1Cc1cccnc1)NCCCn1ccc2ccccc21 (stereo not given) | 3.3% |
| CC(C)Oc1cccc(NC(=O)Nc2ccccc2)c1 | 6.3% |
| COc1ccc(CNCCCSC)cc1OCC(O)CN(C)C(C)C (stereo not given) | 3.5% |
| Cc1cc(Br)c(S(=O)(=O)NCc2ccncc2)cc1C | 3.4% |
| CC(C)(C)C1(c2ccccc2)NC(=O)N(CC(=O)N2CCCCC2)C1=O (stereo not given) | -23.9% (inactive) |
| O=C1N(CC2CC2)CCCC12CCN(Cc1cccc(-n3cccn3)c1)C2 (stereo not given) | -0.7% (inactive) |

| Compound | activity |
| --- | --- |
| Cc1cc(C)c(C(=O)N2CCCC(CCC(=O)N(C)CCc3ccccn3)C2)c(=O)[nH]1 (stereo not given) | 7.3% |
| CCC1=[C+]c2c(NCc3cccnc3)nc(C)nc2S1 | -5.8% (inactive) |
| COc1ccc(F)cc1S(=O)(=O)NC(C)C | -2% (inactive) |
| COc1cc(C)nc(NC(=O)Nc2cccc(Cl)c2)n1 | -2.3% (inactive) |
| COc1cc(C(=O)NC2CCCCC2)ccc1OC1CCN(C(C)=O)CC1 | 3.4% |
| O=C(NCC(O)CO)c1ccc(OC2CCN(CCc3ccccc3)CC2)cc1 (stereo not given) | -0.6% (inactive) |
| COc1cccc(NC(=O)CCC2CCN(C(=O)CCc3cnccn3)CC2)c1 | -0.4% (inactive) |
| Cc1ccc(S(=O)(=O)N2CCN(c3ccccc3)CC2)cc1C(N)=O | 1.7% |
| COc1cccc(CN2CCCC(NCc3ccc4nonc4c3)C2)c1 (stereo not given) | -3.2% (inactive) |
| O=C(CSc1nnc(-c2ccco2)o1)Nc1ccc(Br)cc1 | 2.3% |
| c1ccc(Cc2nn3c(-c4cccs4)nnc3s2)cc1 | -5.3% (inactive) |
| Cc1cc(Oc2ccccc2)nc(Oc2ccc(=O)n(-c3ccccc3)n2)n1 | -9.1% (inactive) |
| COc1cccc(CNCc2ccc(F)cc2)c1 | -17.7% (inactive) |
| O=C(Cn1ccnc1)N(CC1CCN(C2Cc3ccccc3C2)CC1)CC1CCCO1 (stereo not given) | 7.8% |
| Cc1ccc(S(=O)(=O)N2CCC(C(=O)N3CCN(c4ccccn4)CC3)CC2)cc1 | -18.7% (inactive) |
| C=CCn1cc(CNC2CC(=O)N(Cc3cccc(F)c3)C2)c(C)n1 (stereo not given) | -1.3% (inactive) |
| CC(C)CCCC1CN(C(=O)c2ccc(N3CCN(C)CC3)cc2)CCO1 (stereo not given) | 6.6% |
| O=C(CCC1CCCN(Cc2ccccn2)C1)N1CCN(Cc2ccccc2)CC1 (stereo not given) | -0.9% (inactive) |
| COc1ccc(C(C)(C)NC(=O)C2CCC(=O)N(Cc3ccccc3F)C2)cc1OC (stereo not given) | -0.6% (inactive) |
| Cc1ccc(C(=O)N2CCC3(CCCN(Cc4ccc(F)c(F)c4)C3=O)C2)cn1 (stereo not given) | 3.9% |
| COC1=C(OC)C=CC(c2nnn(C3CCNCC3)n2)=[C+]1 | -20.6% (inactive) |
| COc1ccc(CNCCn2cccn2)c(OCC(O)CN2CCCC2)c1 (stereo not given) | 1.2% |
| CN(C)S(=O)(=O)c1ccc(CCC(=O)N2CCOCC2)cc1 | 1.9% |
| CS(=O)(=O)c1ncc(CO)n1Cc1ccccc1 | -4.5% (inactive) |
| O=C(O)c1ccc(S(=O)(=O)N2CCSCC2)cc1 | -3% (inactive) |
| CN(C)C(=O)Nc1ccc2c(c1)CCC2 | -6.3% (inactive) |
| COCCN1C(=O)C(=O)/C(=C(\O)c2ccc(OC)cc2C)C1c1cccnc1 (stereo not given) | -3% (inactive) |

| Compound | activity |
| --- | --- |
| OC(COc1ccccc1CNCCc1cnccn1)CN1CCSCC1 (stereo not given) | 7.9% |
| CC(C)CCCC1CN(Cc2ncc[nH]2)CCO1 (stereo not given) | 5.8% |
| CCSCCn1ncc(N2CCNCC2)cc1=O | 1.4% |
| O=C1COc2ccc(S(=O)(=O)N3CCc4ccccc43)cc2N1 | 2.6% |
| COCc1ccc(C(=O)N2CCC(CCC(=O)NCc3cccnc3)CC2)o1 | 4.1% |
| OC(COc1ccccc1CNCCc1ccccn1)CN1CCSCC1 (stereo not given) | 5.9% |
| COc1cccc(C(=O)C2CCCN(Cc3ccc4cccc(F)c4n3)C2)c1 (stereo not given) | -23.5% (inactive) |
| CCS(=O)(=O)c1ncc(CN(C)CC(O)c2ccccc2)n1Cc1ccccc1 (stereo not given) | 6.9% |
| O=C(c1cc(S(=O)(=O)N2CCOCC2)c(Cl)cc1Cl)N1CCSCC1 | -18.4% (inactive) |
| c1ccc(-c2nn3c(-c4cccs4)nnc3s2)nc1 | -20.4% (inactive) |
| CC(=O)Nc1cccc(C(=O)N2CCN(c3ccccc3)CC2)c1 | 5.9% |
| O=c1c2ccccc2nc(NCCO)n1Cc1ccccc1 | -20.3% (inactive) |
| COCCCNc1nc2nonc2nc1N(C)CCN1CCOCC1 | -1.4% (inactive) |
| O=C(NCCc1ccc(Cl)cc1)c1cccc(-n2cnnc2)c1 | -1% (inactive) |
| Cc1occc1-c1nnc2n1N=C(c1ccccc1)CS2 | -19.7% (inactive) |
| CN(CCc1ccccn1)C(=O)CCC1CCCN(C(=O)Cc2cccnc2)C1 (stereo not given) | 4.4% |
| O=C(Cc1ccccc1F)Nc1ccc2c(c1)CN(Cc1ccoc1)CC2 | -1.9% (inactive) |
| CCOC(=O)C1(CCCc2ccccc2)CCN(C(=O)CCn2cnnn2)CC1 | 0.6% |
| Cc1oc(-c2ccccc2Cl)nc1CN(Cc1cnn(C)c1)C(C)C | 5.9% |
| CC(C)CCCC1CN(C(=O)CCC(N)=O)CCO1 (stereo not given) | 6.8% |
| CCN1CCCC1CNC(=O)CCC1CCN(Cc2cc(OC)c3c(c2)OCO3)CC1 (stereo not given) | 0.6% |
| COc1ccc(NC(=O)NC2CC(=O)N(CC(C)(C)C)C2)c(OC)c1 (stereo not given) | -1.6% (inactive) |
| C=CCNC(=O)CCc1ccc(S(=O)(=O)NC)cc1 | -11.4% (inactive) |
| O=C(NCCCOc1cccnc1)C1CCC(=O)N(CCCc2ccccc2)C1 (stereo not given) | 12.4% |
